Results on 24 targets are retold here after the supplement of paper PMC10849652.

Targets with a hit are over-represented here; the source holds about 8,800 in all. About 0.5% of all pairs of compound and target were hits. Values without a mark were called inactive.

Assay in all cases: log2 fold change, soluble protein after heating vs DMSO (PISA); higher = thermal stabilisation; K562 lysate, 10 uM; active = over 0.2 and 3.5 SD of the protein, either way, in both replicates (recomputed)
Compound in assay [1]: C1=CC=C(C=C1)[C@H](COC2=CC3=C(C=C2)NC(=O)N3)NC(=O)C4=CC=CN(C4=O)CC5=CC(=C(C=C5)F)F
Put shortly: (§1)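 Quantification was by TMTpro 16plex LC-MS/MS with equalised channel sums, applied to the supernatant after 21,000xg for 90 min. Samples were crude K562 extract at 1 mg/mL protein in PBS pH 7.4 with 1 mM MgCl2, treated with 10 μM compound for 30 min, heated for 3 min across 48°C-58°C, pooled and brought to 0.5% NP-40 at 4°C. Values are log-two fold changes in thermal stability relative to solvent controls, from duplicates.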

Compound in assay [2]: CC1=C(SC2=C1C(=N[C@H](C3=NN=C(N32)C)CC(=O)N)C4=CC=C(C=C4)Cl)C
Put shortly:
as §1

Compound in assay [3]: CC1=C2C(=CC=C1)N=C(N(C2=O)C3=CC=CC=C3C)CN4C=NC5=C(N=CN=C54)N
Put shortly: as §1

Compound in assay [4]: Cc1sc2c(c1C)C(c1ccc(Cl)cc1)=N[C@@H](CC(=O)OC(C)(C)C)c1nnc(C)n1-2
Put shortly:
as §1

Compound in assay [5]: c1ccc([C@@H]2C[C@H]2NC2CCNCC2)cc1
Put shortly: as §1

UniProt Q6PJW8, sequence (Q6PJW8 whole entry, looked up): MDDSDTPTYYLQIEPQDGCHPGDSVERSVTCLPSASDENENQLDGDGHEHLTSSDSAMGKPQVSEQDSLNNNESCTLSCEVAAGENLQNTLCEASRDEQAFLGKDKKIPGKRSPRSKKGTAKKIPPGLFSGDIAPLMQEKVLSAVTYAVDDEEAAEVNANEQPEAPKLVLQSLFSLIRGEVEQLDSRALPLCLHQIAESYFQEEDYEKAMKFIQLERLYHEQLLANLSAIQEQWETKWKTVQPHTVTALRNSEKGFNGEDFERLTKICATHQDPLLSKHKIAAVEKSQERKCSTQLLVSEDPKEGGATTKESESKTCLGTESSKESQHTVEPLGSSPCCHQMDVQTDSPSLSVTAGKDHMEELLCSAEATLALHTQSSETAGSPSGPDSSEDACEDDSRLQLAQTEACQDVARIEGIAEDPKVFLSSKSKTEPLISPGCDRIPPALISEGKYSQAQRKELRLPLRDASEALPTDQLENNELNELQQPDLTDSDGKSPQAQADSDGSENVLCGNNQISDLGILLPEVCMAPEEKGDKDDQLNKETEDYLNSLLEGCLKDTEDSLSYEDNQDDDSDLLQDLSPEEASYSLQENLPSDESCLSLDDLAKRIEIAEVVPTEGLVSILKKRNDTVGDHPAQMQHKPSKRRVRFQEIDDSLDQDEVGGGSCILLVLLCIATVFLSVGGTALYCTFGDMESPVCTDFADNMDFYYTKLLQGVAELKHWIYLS
UniProt Q7Z401, sequence (Q7Z401 whole entry, looked up): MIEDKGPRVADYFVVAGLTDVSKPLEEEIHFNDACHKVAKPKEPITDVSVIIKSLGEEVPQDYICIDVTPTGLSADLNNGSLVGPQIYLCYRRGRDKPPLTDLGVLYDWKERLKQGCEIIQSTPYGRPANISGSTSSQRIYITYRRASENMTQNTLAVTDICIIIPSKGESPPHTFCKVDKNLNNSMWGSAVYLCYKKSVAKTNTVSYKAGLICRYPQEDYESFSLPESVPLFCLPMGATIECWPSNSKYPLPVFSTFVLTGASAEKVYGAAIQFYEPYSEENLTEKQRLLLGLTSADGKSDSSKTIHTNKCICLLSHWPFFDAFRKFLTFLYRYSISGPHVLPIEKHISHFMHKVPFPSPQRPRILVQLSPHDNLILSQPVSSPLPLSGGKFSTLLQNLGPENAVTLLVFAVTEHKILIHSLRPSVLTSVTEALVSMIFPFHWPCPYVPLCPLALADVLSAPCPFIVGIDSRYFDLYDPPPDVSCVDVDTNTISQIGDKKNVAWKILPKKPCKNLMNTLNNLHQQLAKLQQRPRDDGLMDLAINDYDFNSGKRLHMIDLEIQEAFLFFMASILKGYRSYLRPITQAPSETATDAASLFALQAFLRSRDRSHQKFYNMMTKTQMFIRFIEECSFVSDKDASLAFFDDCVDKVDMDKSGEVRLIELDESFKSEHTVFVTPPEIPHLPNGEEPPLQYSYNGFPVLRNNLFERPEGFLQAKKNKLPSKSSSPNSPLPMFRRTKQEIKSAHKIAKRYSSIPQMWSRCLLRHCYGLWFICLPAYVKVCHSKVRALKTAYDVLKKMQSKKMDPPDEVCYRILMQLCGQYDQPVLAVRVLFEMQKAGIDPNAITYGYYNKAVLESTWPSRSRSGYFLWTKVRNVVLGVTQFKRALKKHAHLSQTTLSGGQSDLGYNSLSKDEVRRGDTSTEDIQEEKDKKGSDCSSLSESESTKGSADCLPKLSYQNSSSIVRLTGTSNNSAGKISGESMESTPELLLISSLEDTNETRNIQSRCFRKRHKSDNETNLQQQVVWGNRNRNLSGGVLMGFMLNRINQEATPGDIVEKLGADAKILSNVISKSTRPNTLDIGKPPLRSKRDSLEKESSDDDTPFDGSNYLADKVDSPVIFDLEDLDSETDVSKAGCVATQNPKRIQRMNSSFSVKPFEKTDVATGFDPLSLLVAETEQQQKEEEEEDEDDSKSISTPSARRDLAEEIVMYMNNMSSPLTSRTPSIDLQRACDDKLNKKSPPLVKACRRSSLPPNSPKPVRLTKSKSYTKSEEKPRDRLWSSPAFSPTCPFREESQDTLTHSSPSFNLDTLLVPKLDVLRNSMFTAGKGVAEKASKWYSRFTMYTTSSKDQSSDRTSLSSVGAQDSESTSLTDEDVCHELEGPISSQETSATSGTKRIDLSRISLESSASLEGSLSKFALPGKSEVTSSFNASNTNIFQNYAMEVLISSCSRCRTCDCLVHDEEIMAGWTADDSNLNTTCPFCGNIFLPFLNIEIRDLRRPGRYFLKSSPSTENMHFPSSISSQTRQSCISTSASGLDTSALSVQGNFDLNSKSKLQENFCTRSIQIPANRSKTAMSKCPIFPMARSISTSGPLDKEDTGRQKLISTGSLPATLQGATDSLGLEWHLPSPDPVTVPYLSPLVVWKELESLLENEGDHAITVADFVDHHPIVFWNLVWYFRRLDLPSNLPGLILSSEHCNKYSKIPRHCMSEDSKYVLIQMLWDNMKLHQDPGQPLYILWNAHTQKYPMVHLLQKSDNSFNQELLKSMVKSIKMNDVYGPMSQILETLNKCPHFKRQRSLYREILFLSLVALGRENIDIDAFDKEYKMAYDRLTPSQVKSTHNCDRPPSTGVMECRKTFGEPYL
UniProt P33240, sequence (P33240 whole entry, looked up): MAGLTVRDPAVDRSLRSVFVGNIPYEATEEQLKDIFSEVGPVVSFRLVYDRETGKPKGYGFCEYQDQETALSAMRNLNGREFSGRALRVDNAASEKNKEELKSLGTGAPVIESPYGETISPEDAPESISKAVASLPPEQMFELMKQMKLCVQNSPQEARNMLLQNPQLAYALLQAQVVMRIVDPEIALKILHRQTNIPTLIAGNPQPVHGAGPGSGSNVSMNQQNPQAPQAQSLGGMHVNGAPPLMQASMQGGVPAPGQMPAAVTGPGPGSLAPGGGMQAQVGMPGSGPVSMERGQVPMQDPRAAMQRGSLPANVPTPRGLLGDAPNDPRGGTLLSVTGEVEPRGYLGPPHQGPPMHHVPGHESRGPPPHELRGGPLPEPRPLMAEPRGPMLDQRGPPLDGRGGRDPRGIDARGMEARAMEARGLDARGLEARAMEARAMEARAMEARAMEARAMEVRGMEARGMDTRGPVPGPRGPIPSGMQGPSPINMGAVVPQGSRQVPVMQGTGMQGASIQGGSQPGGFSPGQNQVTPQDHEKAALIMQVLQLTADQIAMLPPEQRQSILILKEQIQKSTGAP
UniProt Q9H078, sequence (Q9H078 whole entry, looked up): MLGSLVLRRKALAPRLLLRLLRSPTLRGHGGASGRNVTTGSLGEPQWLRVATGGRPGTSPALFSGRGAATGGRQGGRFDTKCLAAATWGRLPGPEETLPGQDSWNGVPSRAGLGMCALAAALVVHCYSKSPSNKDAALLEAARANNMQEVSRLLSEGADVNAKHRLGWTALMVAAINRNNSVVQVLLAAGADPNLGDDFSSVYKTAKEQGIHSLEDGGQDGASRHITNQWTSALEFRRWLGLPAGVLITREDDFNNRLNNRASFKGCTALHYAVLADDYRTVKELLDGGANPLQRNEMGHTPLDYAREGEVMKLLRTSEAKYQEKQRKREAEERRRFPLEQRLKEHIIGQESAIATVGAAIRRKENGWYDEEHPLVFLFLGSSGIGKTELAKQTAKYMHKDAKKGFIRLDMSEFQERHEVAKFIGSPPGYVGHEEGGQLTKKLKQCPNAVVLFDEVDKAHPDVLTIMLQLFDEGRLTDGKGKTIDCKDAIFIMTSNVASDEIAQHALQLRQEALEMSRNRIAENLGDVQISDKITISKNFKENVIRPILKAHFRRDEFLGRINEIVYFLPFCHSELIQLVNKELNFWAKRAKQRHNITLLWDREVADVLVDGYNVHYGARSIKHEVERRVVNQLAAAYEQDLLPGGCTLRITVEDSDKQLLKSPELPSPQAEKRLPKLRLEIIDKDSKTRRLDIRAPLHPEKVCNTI
UniProt P26374, sequence (P26374 whole entry, looked up): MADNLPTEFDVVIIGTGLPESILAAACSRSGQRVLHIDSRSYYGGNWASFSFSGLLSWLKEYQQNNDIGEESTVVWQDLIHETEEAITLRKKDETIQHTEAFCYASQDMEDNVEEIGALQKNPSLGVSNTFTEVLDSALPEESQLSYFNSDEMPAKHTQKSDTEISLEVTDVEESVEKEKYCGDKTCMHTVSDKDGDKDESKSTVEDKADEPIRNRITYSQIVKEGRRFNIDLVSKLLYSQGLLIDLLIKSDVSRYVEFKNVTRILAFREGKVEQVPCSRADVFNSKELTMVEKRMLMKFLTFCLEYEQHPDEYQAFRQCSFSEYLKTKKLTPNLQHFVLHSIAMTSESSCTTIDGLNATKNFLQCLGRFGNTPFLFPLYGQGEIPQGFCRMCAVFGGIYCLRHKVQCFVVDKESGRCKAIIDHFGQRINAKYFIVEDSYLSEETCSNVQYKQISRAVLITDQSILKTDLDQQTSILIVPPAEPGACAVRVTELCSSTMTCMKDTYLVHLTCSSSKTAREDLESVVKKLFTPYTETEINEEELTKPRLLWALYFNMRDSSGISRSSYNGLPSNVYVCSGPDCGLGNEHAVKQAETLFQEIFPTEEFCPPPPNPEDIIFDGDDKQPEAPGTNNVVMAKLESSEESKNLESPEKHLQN
UniProt P99999, sequence (P99999 whole entry, looked up): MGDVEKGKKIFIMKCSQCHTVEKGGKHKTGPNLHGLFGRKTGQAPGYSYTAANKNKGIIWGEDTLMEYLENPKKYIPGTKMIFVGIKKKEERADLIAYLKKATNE
UniProt Q92564, sequence (Q92564 whole entry, looked up): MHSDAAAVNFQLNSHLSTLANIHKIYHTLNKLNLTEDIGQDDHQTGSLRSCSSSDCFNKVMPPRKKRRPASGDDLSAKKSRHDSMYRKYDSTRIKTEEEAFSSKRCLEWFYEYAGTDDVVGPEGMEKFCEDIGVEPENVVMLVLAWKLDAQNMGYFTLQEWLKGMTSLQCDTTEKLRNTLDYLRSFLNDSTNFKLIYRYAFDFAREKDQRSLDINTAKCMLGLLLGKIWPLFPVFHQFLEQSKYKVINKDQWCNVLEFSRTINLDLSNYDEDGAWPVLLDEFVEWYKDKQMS

On to DAZAP1 (UniProt Q96EP5), for which the log2 fold change is 0.011 in assay [1]; -0.046 in assay [2]; 0.005 in assay [3]; 0.088 in assay [4]; -0.086 in assay [5].
Regarding CSTF2 (UniProt P33240), the log2 fold change in assay [1] is -0.027; in assay [2], 0.021; in assay [3], 0.055; in assay [4], -0.032; in assay [5] it was 0.01.
The corresponding values for DDX4 (UniProt Q9NQI0) are -0.047, 0.007, -0.004, 0.049 and -0.265.
The corresponding values for CNOT6L (UniProt Q96LI5) are -0.014, 0.017, -0.013, -0.049 and -0.164.
The corresponding values for CYCS (UniProt P99999) are -0.013, 0.016, 0.002, 0.002 and -0.01.
Consider CSDE1 isoform 4 (UniProt O75534), for which the log2 fold change in assay [1] was -0.012; in assay [2], -0.009; in assay [3], -0.017; in assay [4] it was 0.046; in assay [5], 0.04.
For CXXC1 isoform 2 (UniProt Q9P0U4) the same measures were 0.006, 0.07, 0.032, -0.173 and 0.029.
As to DARS (UniProt P14868), the log2 fold change in assay [1] is -0.01; in assay [2], 0.001; in assay [3], 0.037; in assay [4] it was 0.043; in assay [5], 0.025.
As for DMXL1 (UniProt Q9Y485), the log2 fold change in assay [1] was 0.011; in assay [2] it was 0.01; in assay [3] it was 0; in assay [4], -0.005; in assay [5] it was 0.016.
The corresponding values for CHML (UniProt P26374) are 0.011, -0.027, 0.01, 0.016 and -0.03.
For DCP2 (UniProt Q8IU60) the same measures were 0.006, -0.001, 0.041, 0.026 and 0.048.
In the case of CLPB isoform 2 (UniProt Q9H078), the log2 fold change in assay [1] was -0.031; in assay [2], -0.012; in assay [3], 0; in assay [4] it was 0.094; in assay [5] it was 0.079.
For DNAJC5 (UniProt Q9H3Z4) the same measures were 0.032, -0.015, -0.034, 0.009 and -0.308.
The corresponding values for CIB1 (UniProt Q99828) are -0.128, -0.272 (active), -0.039, 0.023 and 0.03.
For DCUN1D4 isoform 3 (UniProt Q92564) the same measures were 0.084, 0.087, 0.055, -0.139 and 0.055.
Consider DDX20 (UniProt Q9UHI6), for which the log2 fold change was -0.008 in assay [1]; -0.064 in assay [2]; -0.006 in assay [3]; 0.027 in assay [4]; 0.077 in assay [5].
The corresponding values for DENND4A isoform 2 (UniProt Q7Z401) are -0.02, 0.028, -0.007, 0.039 and -0.064.
The corresponding values for CMSS1 (UniProt Q9BQ75) are 0.035, -0.069, -0.017, -0.023 and 0.106.
Take CNST (UniProt Q6PJW8): the log2 fold change in assay [1] was 0.041; in assay [2], 0.019; in assay [3], -0.018; in assay [4], 0.004; in assay [5] it was -0.031.
For CNOT4 isoform 9 (UniProt O95628) the same measures were -0.173, 0.081, -0.014, -0.066 and -0.551.
For DHRS3 (UniProt O75911) the same measures were 0.073, 0.064, -0.091, 0.018 and -0.004.
The corresponding values for DIAPH1 (UniProt O60610) are -0.005, 0.013, 0.015, 0.007 and 0.023.
With CLCN3 isoform 2 (UniProt P51790), the log2 fold change in assay [1] is 0.033; in assay [2], 0.017; in assay [3] it was 0.053; in assay [4], -0.015; in assay [5], 0.033.
Turning to CLIP1 isoform 1 (UniProt P30622), the log2 fold change in assay [1] is 0.04; in assay [2], -0.008; in assay [3], -0.002; in assay [4], -0.028; in assay [5], -0.019.
